Screen size: about 300,000 compounds; about 1,700 (0.57%) were called active. Inconclusive results (about 2%) are left out.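 Rule for the calls: active = growth inhibition above about 58% in most replicates (limit read from the data, passing the limit was not always enough); inconclusive = exactly half the replicates above a set limit; inactive = most replicates below a set limit.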 The list comes from a sample in which actives are over-represented; it also holds similar structures and randomly drawn compounds.
Assay: C. albicans growth inhibition with fluconazole, primary screen, CaCi-2 strain, Alamar Blue fluorescence (AID 1979);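 note: all wells also contain fluconazole at 8 µg/ml as a sub-toxic cotreatment; 0% = median of DMSO wells and 100% = median of geldanamycin control wells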
Conditions: C. albicans CaCi-2 (fluconazole-resistant clinical isolate) + fluconazole, 48 h, stronger effect = higher value, concentration not given here
For `CC1CCC(NC(=O)CNC(=O)c2ccc3ccccc3c2)CC1` (stereo not given), the growth inhibition was 4.42% (inactive). With `COc1ccccc1N1CCN(C(=O)c2cc(=O)c3cc(C)cc(C)c3o2)CC1` the growth inhibition was 4.61% (inactive). For `CCc1ccccc1NC(=O)c1cc(-c2ccc3c(c2)OCO3)on1`, the growth inhibition was -0.103% (inactive). With `COC(=O)c1ccc(SCc2ccccc2)nc1` the growth inhibition was 13.7% (inactive). With `O=S(=O)(c1ccccc1)N1CCc2ccccc21` the growth inhibition was -2.11% (inactive). In the case of `CC1(C)CC(N2CCN(C(c3ccccc3)c3ccccc3)CC2)=CC(=[N+]2CCCCC2)C1`, the growth inhibition was 95.7% (active). For `Nc1nonc1-n1nnc(C(=O)N/N=C/c2ccccc2O)c1CN1CCCC1`, the growth inhibition was -25.8% (inactive). With `CSc1ccccc1NC(=O)C(C)N1C(=O)c2ccccc2S1(=O)=O` (stereo not given) the growth inhibition was 2.61% (inactive). For `CN(/C(=N/S(=O)(=O)c1cccs1)c1ccccc1)c1ccc(O)cc1`, the growth inhibition was 117% (active). For `COc1cc(/C=C(\C#N)c2nc3c(s2)CC(C)CC3)ccc1O` (stereo not given), the growth inhibition was 43.5% (inactive). For `COc1ccc(OC)c(Nc2nc(-c3ccc(O)c(O)c3)cs2)c1`, the growth inhibition was 97.8% (active). With `Cc1ccc(N=C2SCCCN2C(=O)c2cccc(N3C(=O)CCC3=O)c2)cc1Cl` the growth inhibition was -7.25% (inactive). For `CCOC(=O)c1[nH]ncc1CN1CCCC(C(=O)c2ccc(OC)cc2C)C1` (stereo not given), the growth inhibition was -8.68% (inactive). With `Cn1c(N2CCOCC2)c(C=O)c2ccccc21` the growth inhibition was -1.88% (inactive). With `CC(=O)N(CC(O)CO)c1c(I)c(C(=O)NCC(O)CO)c(I)c(C(=O)NCC(O)CO)c1I` (stereo not given) the growth inhibition was -2.27% (inactive). In the case of `Cc1cc(Nc2ccc(C(=O)N3CCCCC3)cc2)c2cccc(C)c2n1`, the growth inhibition was 2.84% (inactive). In the case of `CC1=NNC(=O)C1Cc1c(Cl)cccc1Cl` (stereo not given), the growth inhibition was -0.631% (inactive). With `Clc1ccc(Nc2ccc3ccccc3n2)cc1` the growth inhibition was -23.2% (inactive). With `O=C(NCc1ccccc1)C1=C[C@@H](c2ccccc2)C[C@@H](OCCCCO)O1` the growth inhibition was -5.03% (inactive). With `Cc1cc(Cl)ccc1NNC(=O)c1snnc1C` the growth inhibition was 85.6% (active). For `O=[N+]([O-])c1ccc(N/N=C/c2ccccc2)cc1`, the growth inhibition was -28.5% (inactive). With `Cc1nc2ccccc2nc1N/N=C/c1ccc(O)cc1O` the growth inhibition was 10.5% (inactive). For `Cc1nc2ccccc2c(=O)n1Cc1ccc([N+](=O)[O-])cc1`, the growth inhibition was -0.41% (inactive). For `Cc1c(CCOC(=O)CC23CC4CC(CC(C)(C4)C2)C3)sc[n+]1Cc1ccc([N+](=O)[O-])cc1`, the growth inhibition was 93% (active). With `Cc1ccc(C)c(N2CCN(C(=O)Cn3ncn4cccc4c3=O)CC2)c1` the growth inhibition was -9.35% (inactive). In the case of `CCOc1ccc(-n2c(O)c(/C=N/Nc3nc(C)cc(C)n3)c3ccccc3c2=O)cc1`, the growth inhibition was 113% (active). For `COc1ccc2oc(C(=O)OCC(=O)N(CC(C)C)c3c(N)n(Cc4ccccc4)c(=O)[nH]c3=O)c(C)c2c1`, the growth inhibition was 5.5% (inactive). With `CCOC(=O)c1c(NC(=O)CN2C(=O)NC3(CCC(C)CC3)C2=O)sc(C)c1CC` (stereo not given) the growth inhibition was -6.28% (inactive). With `O=C(N/N=C/c1sc(N2CCCCC2)nc1-c1cccs1)c1cccnc1` the growth inhibition was 94.5% (active). For `COc1ccc(C(=O)C2CCCN(Cc3cccn3-c3ccccn3)C2)c(C)c1` (stereo not given), the growth inhibition was 110% (active). With `CCOC(=O)c1c(-c2ccccc2)oc2cc(Br)c(O)c(C=O)c12` the growth inhibition was 99.6% (active). For `O=C(O)C(c1ccccc1)N1C(=O)/C(=C\c2ccc(-c3cccc(Cl)c3)o2)SC1=S` (stereo not given), the growth inhibition was 37.9% (inactive). For `CC(OC(=O)CCC(=O)c1ccccc1)C(=O)Nc1ccc(F)cc1` (stereo not given), the growth inhibition was -2.1% (inactive). With `Cc1ccc(-c2nnn(CC(=O)N(Cc3ccco3)C(C(=O)NC(C)(C)C)c3ccncc3)n2)o1` (stereo not given) the growth inhibition was 115% (active). In the case of `Cc1nnc(N/N=C/C2CC=CCC2)[nH]c1=O` (stereo not given), the growth inhibition was -10.8% (inactive). In the case of `C#CCOCCOCCOCCNc1nc(N2CCN(C(=O)C([C@@H](C)CC)n3cc(C(N)COC(=O)C(F)(F)F)nn3)CC2)nc(N2CCN(C(=O)[C@H](CCCCN)n3cc(C(N)CC(C)C)nn3)CC2)n1` (stereo not given in full), the growth inhibition was 4.02% (inactive). For `COc1ccc(-n2cnnc2SCC(=O)Nc2cccc(S(N)(=O)=O)c2)cc1`, the growth inhibition was -1.9% (inactive). With `Cc1cccnc1NC(=O)Cn1c(=O)oc2ccccc21` the growth inhibition was -0.441% (inactive). For `COc1ccc(OC)c(NC(=O)c2ccc3c(c2)C(=O)N(c2ccc(OC(C)=O)cc2)C3=O)c1`, the growth inhibition was 0.417% (inactive). In the case of `CCCN1CCn2c3c(c4cc(Br)ccc42)CCCC31` (stereo not given), the growth inhibition was -13.4% (inactive). In the case of `CC(=O)Nc1ccc(Nc2c3ccccc3nc3ccccc23)cc1`, the growth inhibition was 111% (active). With `O=S(=O)(/N=C(/Nc1ccccc1)c1ccccc1)c1cccs1` the growth inhibition was -39.8% (inactive). For `C=CCn1c(COc2ccc(F)cc2)nnc1SCC(=O)Nc1cccc(S(N)(=O)=O)c1`, the growth inhibition was 94.6% (active). In the case of `COc1ccccc1/C=N\Nc1cc(C)nc(-n2nc(C)cc2C)n1`, the growth inhibition was 2.71% (inactive). In the case of `Cc1onc(NC(=O)c2ccc([N+](=O)[O-])o2)c1Br`, the growth inhibition was -0.786% (inactive). With `Cc1cc(C(=O)NNC(=S)Nc2ccccc2C)cs1` the growth inhibition was 1.21% (inactive). For `Cc1cccc(N(C(=O)Cn2nnc(-c3ccc(C)o3)n2)C(C(=O)NC2CCCC2)c2ccncc2)c1` (stereo not given), the growth inhibition was 9.19% (inactive). In the case of `O=C(NNC(=S)NCc1ccco1)C(c1ccccc1)c1ccccc1`, the growth inhibition was 15.6% (inactive). In the case of `Cc1sc2ncnc(N3CCC(C(=O)NNC(=O)c4ccc(F)cc4)CC3)c2c1C`, the growth inhibition was 11% (inactive). For `O=C(N/N=C/c1cc([N+](=O)[O-])ccc1O)/C(=C\c1cccs1)NC(=O)c1ccccc1`, the growth inhibition was 116% (active). For `O=C1CCCCC1Sc1ccc(Cl)cc1[N+](=O)[O-]` (stereo not given), the growth inhibition was -3.28% (inactive). In the case of `CCOC(=O)c1c(-c2ccccc2)oc2ccc(OCC(N)=O)cc12`, the growth inhibition was 1.32% (inactive). In the case of `CCOC(=O)N1CCN(C(c2cccnc2)c2ccc3cccnc3c2O)CC1` (stereo not given), the growth inhibition was -9.67% (inactive). For `Cc1c(CCO)sc[n+]1CC(=O)OC12CC3CC(CC(C3)C1)C2`, the growth inhibition was -19.8% (inactive). With `Cc1ccc(S(=O)(=O)N2CCN(C(=O)Cc3sc(C)nc3-c3ccc(F)cc3)CC2)c(C)c1` the growth inhibition was -1.25% (inactive). For `Nc1cc(N)nc(SCc2ccc(Cl)cc2)n1`, the growth inhibition was 12.7% (inactive). In the case of `COCCNC(=O)C1CCN(S(=O)(=O)c2ccc3c(c2)OCCO3)CC1`, the growth inhibition was 0.395% (inactive). With `CCOc1cc(/C=N/NC(=O)c2cccc(S(=O)(=O)N3CCOCC3)c2)ccc1OCC(=O)N(C)C` the growth inhibition was 3.22% (inactive). In the case of `CCOc1ccc(-c2cc(C(=O)N/N=C/c3ccc(O)cc3)c3ccccc3n2)cc1`, the growth inhibition was 10.7% (inactive). For `CCCCC(=O)NNC(=S)NC(=O)C(c1ccccc1)c1ccccc1`, the growth inhibition was 107% (active). In the case of `O=C1c2ccccc2C(=O)c2c1cccc2N1CCN(C/C=C/c2ccccc2)CC1`, the growth inhibition was 8.05% (inactive). For `CC(NS(=O)(=O)c1ccc(Br)cc1)C(=O)NCC1CCCO1` (stereo not given), the growth inhibition was -9.65% (inactive). With `CC(C)CN(C(=O)c1ccc2c(c1)OCO2)C1CCS(=O)(=O)C1` (stereo not given) the growth inhibition was 3.11% (inactive). With `CC(=O)Nc1ccc(C(=O)Nc2cccc(S(=O)(=O)NC3=NCCC3)c2)cc1` the growth inhibition was 3.58% (inactive). With `CCOc1cc(C(=O)Nc2ccc(S(=O)(=O)Nc3cnc4ccccc4n3)cc2)cc(OCC)c1OCC` the growth inhibition was 19.7% (inactive). In the case of `O=C(NCCC1CCCCN1S(=O)(=O)c1ccccc1)C(=O)NCC1CCCO1` (stereo not given), the growth inhibition was -4.24% (inactive). In the case of `CC(=O)c1cnc(SCCN2C(=O)c3ccccc3C2=O)nc1C`, the growth inhibition was -3.43% (inactive). For `COc1ccc(/C=N/NC(=O)c2cc(-c3cccc(C)c3)nc3ccccc23)cc1O`, the growth inhibition was 34.6% (inactive). With `C/[N+]([O-])=C\c1ccc([N+](=O)[O-])o1` the growth inhibition was 110% (active). In the case of `CC(=O)c1sc(N)nc1C`, the growth inhibition was -4.24% (inactive). In the case of `CCN(CC(=O)Nc1cccc(S(=O)(=O)N2CCCCC2)c1)Cc1ccccc1`, the growth inhibition was -0.00245% (inactive). With `CCc1nnc(SCc2cccc(F)c2)nc1CC` the growth inhibition was -15.9% (inactive). In the case of `O=C(Nc1ccccc1Cl)/C(Cl)=C(\Cl)S(=O)c1ccccc1` (stereo not given), the growth inhibition was 81.7% (active). With `Cc1ccc(C(=O)Nc2c(C#N)c(C)c(C)n2Cc2ccccc2)cc1` the growth inhibition was -7.7% (inactive). With `CC1CN(C(=O)COC(=O)c2cccc(NS(=O)(=O)c3ccccc3)c2)CC(C)O1` (stereo not given) the growth inhibition was 5.4% (inactive). In the case of `COc1cc(OC)cc(-c2nnc(SCC(=O)Nc3ccc(C(=O)O)cc3)s2)c1`, the growth inhibition was -1.63% (inactive). For `CCN1C(=O)[C@H]2[C@@H](c3ccc(-c4ccc(OC)cc4)cc3)N[C@@](Cc3ccccc3)(C(=O)OC)[C@H]2C1=O`, the growth inhibition was 3.17% (inactive). For `CCc1ccc2nc3sc(C(=O)Nc4nnc(CC)s4)c(N)c3cc2c1`, the growth inhibition was 44% (inactive). In the case of `COc1cccc(/C=N/Nc2ncc(C(F)(F)F)cc2Cl)c1O`, the growth inhibition was 3.96% (inactive). For `Cc1cc(C)nc(N/N=C/c2ccc([N+](=O)[O-])o2)n1`, the growth inhibition was 11.2% (inactive). In the case of `Cc1ccc(N2CC(C(=O)Nc3cc(Cl)ccc3-n3cncn3)CC2=O)cc1` (stereo not given), the growth inhibition was -4.63% (inactive). In the case of `O=C(Nc1ccc(OC(F)(F)F)cc1)c1ccc2c(c1)no[n+]2[O-]`, the growth inhibition was -3.65% (inactive). In the case of `CCOc1cc(N2CCOCC2)c(OCC)cc1NC(=O)COc1cccc2cccnc12`, the growth inhibition was 101% (active). With `Cc1cccc(NC(=O)COC(=O)CCc2ccccc2)c1C` the growth inhibition was 0.193% (inactive). With `O=C(CSC1=NS(=O)(=O)c2cc(F)ccc2N1)Nc1ccccc1F` the growth inhibition was 5.53% (inactive). With `Cc1ccc(NC(=O)c2cnc(SCC(=O)NCC3CCCO3)n(C)c2=O)cc1` (stereo not given) the growth inhibition was -0.731% (inactive). With `NNC(=O)C1CCCn2c1nc1sc3c(c1c2=O)CCCC3` (stereo not given) the growth inhibition was 2.28% (inactive). For `Oc1ccc(Br)cc1/C=N/Nc1ccccn1`, the growth inhibition was 106% (active). For `COc1cc2cc(C(=O)N/N=C/c3cccc(OC)c3OC)[nH]c2cc1OC`, the growth inhibition was 0.698% (inactive). With `O=C(Nc1cccc2c1CCCC2)c1ccc(F)cc1` the growth inhibition was -3.5% (inactive). With `COC(=O)N/N=C/c1c[n+]([O-])c2ccccc2[n+]1[O-]` the growth inhibition was 12.4% (inactive). With `Cc1nn(-c2ccccc2)c(C)c1NC(=O)COC(=O)c1cc(Cl)ccc1O` the growth inhibition was -3.39% (inactive). With `CCOc1ccc(NC(=O)c2ccc(NC(=O)CN3C(=O)C(=O)N(CC(C)C)C3=O)cc2)cc1` the growth inhibition was -2.68% (inactive). For `Cc1ccc(NC(=O)CN(C)C(=O)Cn2nnc(-c3ccccc3)n2)cc1`, the growth inhibition was -6.13% (inactive). For `COC(=O)Cc1cc(=O)n(-c2nc3ccccc3s2)[nH]1`, the growth inhibition was 93.5% (active).

— PubChem BioAssay AID1979 (Broad Institute, 2009)
